Test results taken from PubChem BioAssay (NCI).
About 79,000 compounds went through this panel and 15% of them were active in at least one assay; those are over-represented in the sample as a whole. The source made the active and inactive calls. Rule as the data show it: active = growth inhibition above about 70%; inactive = the rest.

What was measured:
[1] = NCI Yeast Anticancer Drug Screen. Data for the wt1 strain (AID 149);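 also: 0% = growth of vehicle-treated wt1 cultures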; conditions: S. cerevisiae wt1 strain (SPY 50644) growth inhibition, hits give high values
In short: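 wt1 yeast, compound-treated; % growth inhibition vs vehicle control.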

[2] = NCI Yeast Anticancer Drug Screen. Data for the rad50EPP+ strain (AID 151);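 also: 0% = growth of vehicle-treated control cultures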; conditions: S. cerevisiae rad50 mutant strain, hits give high values
In short: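 Growth inhibition read against vehicle controls in rad50EPP+ yeast, a strain altered in DNA damage repair, after compound exposure.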

[3] = NCI Yeast Anticancer Drug Screen. Data for the mgt1 strain (AID 153); conditions: S. cerevisiae mgt1 mutant growth inhibition, hits give high values
In short: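 mgt1 yeast grown with test compound; read-out is growth inhibition versus vehicle-treated cultures.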

[4] = NCI Yeast Anticancer Drug Screen. Data for the rad50 strain (AID 155);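 also: 0% = growth of vehicle-only cultures of the same strain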; conditions: S. cerevisiae rad50 strain growth inhibition, hits give high values
In short: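 Genetically altered yeast (DNA repair pathway); compound treatment; growth inhibition vs vehicle ctrl.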

[5] = NCI Yeast Anticancer Drug Screen. Data for the mec2-1 strain (AID 157); conditions: S. cerevisiae mec2-1 strain, hits give high values
In short: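 Yeast mec2-1 mutant treated with compound. Readout: growth inhibition vs vehicle controls.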

[6] = NCI Yeast Anticancer Drug Screen. Data for the rad14 strain (AID 159);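 also: 0% = growth of vehicle-treated control cultures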; conditions: S. cerevisiae rad14 strain growth inhibition, hits give high values
In short: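 Test compounds were applied to a repair-deficient yeast strain. Its growth was then compared with that of cultures given vehicle alone, and inhibition was expressed relative to those controls.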

[7] = NCI Yeast Anticancer Drug Screen. Data for the sgs1 mgt1 strain (AID 161);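 also: 0% = growth of cultures given vehicle only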; conditions: S. cerevisiae sgs1 mgt1 strain, hits give high values
In short: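 Test agents were incubated with a DNA-repair-mutant yeast strain. Growth was then read and compared against vehicle-treated controls.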

[8] = NCI Yeast Anticancer Drug Screen. Data for the CLN2oe strain (AID 163);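 also: 0% = growth of vehicle-only control cultures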; conditions: S. cerevisiae CLN2oe strain, hits give high values
In short: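 Read-out: yeast growth inhibition, expressed relative to vehicle-only controls. The strain bears an engineered cell-cycle alteration.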

[9] = NCI Yeast Anticancer Drug Screen. Data for the cln2 rad14 strain (AID 165);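 also: 0% = growth equal to vehicle treated cultures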; conditions: S. cerevisiae cln2 rad14 strain, hits give high values
In short: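 cln2 rad14 yeast strain; compound exposure; growth inhibition read vs vehicle controls.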

[10] = NCI Yeast Anticancer Drug Screen. Data for the bub3 strain (AID 167); conditions: S. cerevisiae bub3 mutant strain, hits give high values
In short: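 Yeast carrying a defined mutation is treated with each compound, and growth is compared with that of vehicle-exposed cells to give inhibition.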

[11] = NCI Yeast Anticancer Drug Screen. Data for the wt2 strain (AID 169);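 also: 0% = growth of vehicle-treated yeast cultures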; conditions: S. cerevisiae wt2 strain growth inhibition, hits give high values
In short: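 Read-out: growth inhibition versus vehicle-treated control cultures after compound exposure of the yeast strain.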

[12] = NCI Yeast Anticancer Drug Screen. Data for the mlh1 strain (AID 171);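 also: 0% = growth of vehicle-treated control cultures of the same strain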; conditions: S. cerevisiae mlh1 strain growth inhibition, hits give high values
In short: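 Read-out: growth inhibition versus vehicle controls. Strain: engineered yeast with a defined DNA repair or cell cycle defect, compound-treated.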

[13] = NCI Yeast Anticancer Drug Screen. Data for the sgs1 strain (AID 173);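 also: 0% = growth of vehicle-only control cultures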; conditions: S. cerevisiae sgs1 mutant, hits give high values
In short: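 Read-out: yeast growth inhibition relative to vehicle controls, following compound exposure of a strain with a defined DNA repair/cell cycle alteration.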

[14] = NCI Yeast Anticancer Drug Screen. Data for the mlh1 rad18 strain (AID 175); conditions: S. cerevisiae mlh1 rad18 strain growth inhibition, hits give high values
In short: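 Yeast w/ defined DNA-repair lesions; compound exposure; growth vs vehicle controls → % inhibition.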

[15] = NCI Yeast Anticancer Drug Screen. Data for the rad18 strain (AID 177); conditions: S. cerevisiae rad18 mutant growth inhibition, hits give high values
In short: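 Readout: growth inhibition vs vehicle controls. Cells: genetically altered yeast strain, DNA repair defect.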

[16] = at 5.0 µM (retest, dose inferred, filed as 0.5)
[17] = at 50.0 µM (retest, dose inferred, filed as 5.0)

Measured: growth inhibition

Nc1ccn(C2OC(CO)C3[O][Sn]([c]4ccccc4)([c]4ccccc4)[O]C32)c(=O)n1 (stereo unspecified)
active: [3]; at 100.0 µM 85% | [4]; at 50.0 µM 95.4% | [4]; at 100.0 µM 84% | [5]; at 50.0 µM 95.5% | [6]; at 100.0 µM 78% | [7]; at 50.0 µM 86.2% | [9]; at 50.0 µM 92.1% | [10]; at 50.0 µM 95.9% | [10]; at 100.0 µM 75% | [11]; at 100.0 µM 79% | [12]; at 100.0 µM 70% | [13]; at 100.0 µM 89% | [14]; [17] 87% | [14]; at 50.0 µM 95.2% | [15]; at 100.0 µM 88%
inactive: [1]; at 1.2 µM -1% | [1]; at 3.7 µM -1% | [1]; at 11.0 µM 1% | [1]; at 33.0 µM 9% | [1]; at 100.0 µM 53% | [2]; at 1.2 µM 1% | [2]; at 3.7 µM -5% | [2]; at 11.0 µM -1% | [2]; at 33.0 µM 6% | [2]; at 100.0 µM 13% | [3]; at 1.2 µM 7% | [3]; at 3.7 µM 3% | [3]; at 11.0 µM -3% | [3]; at 33.0 µM 30% | [4]; at 1.2 µM 4% | [4]; at 3.7 µM -1% | [4]; [16] -5% | [4]; at 11.0 µM 26% | [4]; at 33.0 µM 61% | [4]; [17] 51% | [5]; at 1.2 µM 0% | [5]; at 3.7 µM 3% | [5]; [16] -6% | [5]; at 11.0 µM 4% | [5]; at 33.0 µM 17% | [5]; [17] 34% | [5]; at 100.0 µM 52% | [6]; at 1.2 µM 1% | [6]; at 3.7 µM 1% | [6]; at 11.0 µM 3% | [6]; at 33.0 µM 22% | [7]; [16] -12% | [7]; [17] 65% | [8]; at 1.2 µM 1% | [8]; at 3.7 µM -1% | [8]; at 11.0 µM 9% | [8]; at 33.0 µM 11% | [8]; at 100.0 µM 60% | [9]; [16] -26% | [9]; [17] -9% | [10]; at 1.2 µM 1% | [10]; at 3.7 µM 1% | [10]; [16] -18% | [10]; at 11.0 µM 3% | [10]; at 33.0 µM 19% | [10]; [17] 41% | [11]; at 1.2 µM 0% | [11]; at 3.7 µM 0% | [11]; at 11.0 µM 5% | [11]; at 33.0 µM 31% | [12]; at 1.2 µM -1% | [12]; at 3.7 µM 0% | [12]; at 11.0 µM 6% | [12]; at 33.0 µM 33% | [13]; at 1.2 µM 0% | [13]; at 3.7 µM 0% | [13]; at 11.0 µM 9% | [13]; at 33.0 µM 44% | [14]; [16] -22% | [15]; at 1.2 µM 3% | [15]; at 3.7 µM 8% | [15]; at 11.0 µM 27% | [15]; at 33.0 µM 67%

CN(C)CCn1c2c3ccccc3ccc2c2oc(=O)c3ccccc3c21
active: [1]; at 33.0 µM 92% | [1]; at 100.0 µM 92% | [2]; at 11.0 µM 94% | [2]; at 33.0 µM 97% | [2]; at 100.0 µM 94% | [3]; at 33.0 µM 96% | [3]; at 100.0 µM 93% | [4]; at 11.0 µM 93% | [4]; at 33.0 µM 97% | [4]; [17] 95% | [4]; at 50.0 µM 86.5% | [4]; at 100.0 µM 92% | [5]; at 33.0 µM 95% | [5]; [17] 98% | [5]; at 50.0 µM 88.3% | [5]; at 100.0 µM 91% | [6]; at 33.0 µM 95% | [6]; at 100.0 µM 91% | [7]; [17] 93% | [7]; at 50.0 µM 89% | [8]; at 33.0 µM 90% | [8]; at 100.0 µM 89% | [9]; [17] 93% | [9]; at 50.0 µM 84.5% | [10]; at 33.0 µM 93% | [10]; [17] 95% | [10]; at 50.0 µM 86.8% | [10]; at 100.0 µM 95% | [11]; at 33.0 µM 95% | [11]; at 100.0 µM 95% | [13]; at 33.0 µM 93% | [13]; at 100.0 µM 92% | [14]; [17] 96% | [14]; at 50.0 µM 82.7%
inactive: [1]; at 1.2 µM 13% | [1]; at 3.7 µM 8% | [1]; at 11.0 µM 35% | [2]; at 1.2 µM 19% | [2]; at 3.7 µM 54% | [3]; at 1.2 µM -7% | [3]; at 3.7 µM 10% | [3]; at 11.0 µM 49% | [4]; at 1.2 µM 21% | [4]; at 3.7 µM 51% | [4]; [16] 52% | [5]; at 1.2 µM 17% | [5]; at 3.7 µM 12% | [5]; [16] -12% | [5]; at 11.0 µM 40% | [6]; at 1.2 µM 3% | [6]; at 3.7 µM -2% | [6]; at 11.0 µM 35% | [7]; [16] -1% | [8]; at 1.2 µM -2% | [8]; at 3.7 µM -3% | [8]; at 11.0 µM 36% | [9]; [16] 4% | [10]; at 1.2 µM -8% | [10]; at 3.7 µM 10% | [10]; [16] 3% | [10]; at 11.0 µM 19% | [11]; at 1.2 µM 12% | [11]; at 3.7 µM 3% | [11]; at 11.0 µM 41% | [13]; at 1.2 µM 12% | [13]; at 3.7 µM 16% | [13]; at 11.0 µM 50% | [14]; [16] 10%
